Columns and labels:
Test in all cases: DAPPL (digital affinity profiling via proximity ligation, sequencing); 10 mM Tris-HCl pH 7.5, 50 mM NaCl, 1 mM DTT, 4% glycerol, room temperature, 30 min; GST-TFs on glutathione beads, 16-mer random dsDNA library, 0.1% formaldehyde crosslink after washing; high values mean tight binding
FEV = target: T1, FEV (Homo sapiens, UniProt Q99581 1-238); details: protein: recombinant; tags: N-terminal GST; dsDNA, one strand shown
T1 sequence: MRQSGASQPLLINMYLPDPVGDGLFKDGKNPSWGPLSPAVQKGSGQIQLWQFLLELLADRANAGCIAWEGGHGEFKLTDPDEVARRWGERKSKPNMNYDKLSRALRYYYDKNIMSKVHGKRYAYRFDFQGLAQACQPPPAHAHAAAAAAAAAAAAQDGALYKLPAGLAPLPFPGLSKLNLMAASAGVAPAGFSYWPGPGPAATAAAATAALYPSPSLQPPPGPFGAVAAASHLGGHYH
Method in brief: (§1)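 Pools were built from human transcription factors expressed in yeast as GST fusions, captured on glutathione beads and DNA-barcoded, along with a tag-only sample. Incubation with 200 nmole of a 16-mer random double-stranded DNA library lasted 30 min at room temperature in Tris/NaCl/DTT/glycerol buffer, and was followed by washing, 0.1% formaldehyde crosslinking, proximity ligation, PCR amplification and Illumina NextSeq500 sequencing. Binding signal is the quotient of each hexamer's read frequency for a factor and its frequency for the tag-only sample.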

ETV5 = ETV5 (Homo sapiens, UniProt P41161 1-510); details: protein: recombinant; tags: N-terminal GST; dsDNA, one strand shown
Chain of ETV5 (P41161 whole entry): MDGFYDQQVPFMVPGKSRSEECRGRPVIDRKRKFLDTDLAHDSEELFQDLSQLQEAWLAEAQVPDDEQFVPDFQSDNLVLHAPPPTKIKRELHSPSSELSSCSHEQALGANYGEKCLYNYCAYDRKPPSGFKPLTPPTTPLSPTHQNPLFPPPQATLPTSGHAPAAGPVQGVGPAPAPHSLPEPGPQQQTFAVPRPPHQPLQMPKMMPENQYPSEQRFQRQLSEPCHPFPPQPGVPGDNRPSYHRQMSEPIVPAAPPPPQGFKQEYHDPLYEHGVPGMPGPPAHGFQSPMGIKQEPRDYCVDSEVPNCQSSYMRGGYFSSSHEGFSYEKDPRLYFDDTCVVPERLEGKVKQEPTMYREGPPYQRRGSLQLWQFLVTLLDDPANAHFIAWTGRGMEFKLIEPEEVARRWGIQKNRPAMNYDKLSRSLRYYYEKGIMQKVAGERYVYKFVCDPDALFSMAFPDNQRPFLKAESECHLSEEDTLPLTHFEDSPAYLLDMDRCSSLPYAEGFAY
Method in brief: as §1

HSF1 = HSF1 (Homo sapiens, UniProt Q00613 1-529); details: protein: recombinant; tags: N-terminal GST; chain copies: 3; dsDNA, one strand shown
Chain of HSF1 (Q00613 whole entry): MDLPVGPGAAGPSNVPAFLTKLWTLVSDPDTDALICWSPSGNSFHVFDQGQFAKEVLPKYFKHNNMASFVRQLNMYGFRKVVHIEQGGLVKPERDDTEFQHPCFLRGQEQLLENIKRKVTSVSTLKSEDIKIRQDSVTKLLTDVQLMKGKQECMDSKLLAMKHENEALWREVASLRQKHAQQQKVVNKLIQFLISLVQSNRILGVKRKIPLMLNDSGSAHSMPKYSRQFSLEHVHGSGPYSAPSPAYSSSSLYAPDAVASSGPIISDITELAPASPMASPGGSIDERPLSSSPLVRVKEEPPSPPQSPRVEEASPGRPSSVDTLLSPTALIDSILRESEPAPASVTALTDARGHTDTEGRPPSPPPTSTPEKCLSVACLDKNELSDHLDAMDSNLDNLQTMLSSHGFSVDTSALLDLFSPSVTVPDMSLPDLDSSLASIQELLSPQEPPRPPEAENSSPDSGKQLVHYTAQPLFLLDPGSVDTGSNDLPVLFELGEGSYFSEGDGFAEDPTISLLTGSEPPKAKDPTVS
Method in brief: as §1

SPIC = target: T2, SPIC (Homo sapiens, UniProt Q8N5J4 1-248); details: protein: recombinant; tags: N-terminal GST; dsDNA, one strand shown
T2 sequence: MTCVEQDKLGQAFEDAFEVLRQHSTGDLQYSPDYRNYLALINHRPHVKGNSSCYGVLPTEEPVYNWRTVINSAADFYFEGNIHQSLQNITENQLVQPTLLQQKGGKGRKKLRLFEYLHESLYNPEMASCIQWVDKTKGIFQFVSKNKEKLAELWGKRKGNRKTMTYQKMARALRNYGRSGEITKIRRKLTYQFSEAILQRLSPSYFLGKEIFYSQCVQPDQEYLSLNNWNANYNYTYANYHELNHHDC
Method in brief: as §1

ELF4 = ELF4 (Homo sapiens, UniProt Q99607 1-663); details: protein: recombinant; tags: N-terminal GST; dsDNA, one strand shown
Chain of ELF4 (Q99607 whole entry): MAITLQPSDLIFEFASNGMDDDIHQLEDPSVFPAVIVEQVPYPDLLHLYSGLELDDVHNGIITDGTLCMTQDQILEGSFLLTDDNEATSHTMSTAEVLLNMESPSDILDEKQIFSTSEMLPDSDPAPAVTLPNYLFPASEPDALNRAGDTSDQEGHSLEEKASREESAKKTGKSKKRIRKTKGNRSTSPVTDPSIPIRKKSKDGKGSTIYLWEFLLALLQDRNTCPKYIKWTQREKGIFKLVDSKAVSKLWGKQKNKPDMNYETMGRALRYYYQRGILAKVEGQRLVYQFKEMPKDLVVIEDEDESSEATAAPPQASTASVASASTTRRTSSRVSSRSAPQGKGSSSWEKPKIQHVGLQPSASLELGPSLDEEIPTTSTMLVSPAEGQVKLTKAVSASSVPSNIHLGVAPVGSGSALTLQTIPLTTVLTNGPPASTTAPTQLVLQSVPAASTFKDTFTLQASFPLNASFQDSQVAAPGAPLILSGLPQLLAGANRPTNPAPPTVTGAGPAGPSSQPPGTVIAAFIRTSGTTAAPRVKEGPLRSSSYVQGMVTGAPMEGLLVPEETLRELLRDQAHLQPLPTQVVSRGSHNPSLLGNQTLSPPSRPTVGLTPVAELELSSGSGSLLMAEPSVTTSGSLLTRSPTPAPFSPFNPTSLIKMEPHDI
Method in brief: as §1

ELK4 = target: T3, ELK4 (Homo sapiens, UniProt P28324-2 1-405); details: protein: recombinant; tags: N-terminal GST; dsDNA, one strand shown
T3 sequence: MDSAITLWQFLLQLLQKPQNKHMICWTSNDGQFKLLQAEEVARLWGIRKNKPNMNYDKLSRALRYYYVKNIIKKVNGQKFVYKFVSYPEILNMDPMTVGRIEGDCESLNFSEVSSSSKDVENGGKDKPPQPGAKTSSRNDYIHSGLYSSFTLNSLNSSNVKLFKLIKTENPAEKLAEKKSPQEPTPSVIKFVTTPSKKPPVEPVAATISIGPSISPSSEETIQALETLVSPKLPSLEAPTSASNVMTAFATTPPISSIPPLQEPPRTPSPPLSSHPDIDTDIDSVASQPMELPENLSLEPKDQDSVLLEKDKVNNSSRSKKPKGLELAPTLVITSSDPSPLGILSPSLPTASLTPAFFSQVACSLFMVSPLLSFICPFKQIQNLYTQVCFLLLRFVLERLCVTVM
Method in brief: as §1

ETV2 = target: T4, ETV2 (Homo sapiens, UniProt O00321 1-342); details: protein: recombinant; tags: N-terminal GST; dsDNA, one strand shown
T4 sequence: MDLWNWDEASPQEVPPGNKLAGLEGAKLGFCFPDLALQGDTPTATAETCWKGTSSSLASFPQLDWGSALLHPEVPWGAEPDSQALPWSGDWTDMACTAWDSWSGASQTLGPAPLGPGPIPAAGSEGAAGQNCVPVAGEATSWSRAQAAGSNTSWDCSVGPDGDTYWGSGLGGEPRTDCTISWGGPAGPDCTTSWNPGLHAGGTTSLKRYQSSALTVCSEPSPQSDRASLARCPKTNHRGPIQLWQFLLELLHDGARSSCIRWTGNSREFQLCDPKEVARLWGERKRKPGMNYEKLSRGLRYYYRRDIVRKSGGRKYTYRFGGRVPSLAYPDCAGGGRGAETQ
Method in brief: as §1

ELF3 = target: T5, ELF3 (Homo sapiens, UniProt P78545 1-371); details: protein: recombinant; tags: N-terminal GST; dsDNA, one strand shown
T5 sequence: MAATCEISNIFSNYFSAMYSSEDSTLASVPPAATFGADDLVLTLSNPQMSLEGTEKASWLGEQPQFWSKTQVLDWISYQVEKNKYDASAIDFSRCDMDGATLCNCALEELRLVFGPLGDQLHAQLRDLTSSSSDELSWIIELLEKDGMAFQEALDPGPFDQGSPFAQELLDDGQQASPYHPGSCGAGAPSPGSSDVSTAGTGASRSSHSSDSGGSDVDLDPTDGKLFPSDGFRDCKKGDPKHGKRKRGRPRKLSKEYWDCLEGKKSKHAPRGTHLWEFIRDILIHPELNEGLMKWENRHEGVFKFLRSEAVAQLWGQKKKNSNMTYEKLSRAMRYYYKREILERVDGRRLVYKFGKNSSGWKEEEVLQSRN
Method in brief: as §1

CRX = CRX (Homo sapiens, UniProt O43186 1-299); details: protein: recombinant; tags: N-terminal GST; dsDNA, one strand shown
Chain of CRX (O43186 whole entry): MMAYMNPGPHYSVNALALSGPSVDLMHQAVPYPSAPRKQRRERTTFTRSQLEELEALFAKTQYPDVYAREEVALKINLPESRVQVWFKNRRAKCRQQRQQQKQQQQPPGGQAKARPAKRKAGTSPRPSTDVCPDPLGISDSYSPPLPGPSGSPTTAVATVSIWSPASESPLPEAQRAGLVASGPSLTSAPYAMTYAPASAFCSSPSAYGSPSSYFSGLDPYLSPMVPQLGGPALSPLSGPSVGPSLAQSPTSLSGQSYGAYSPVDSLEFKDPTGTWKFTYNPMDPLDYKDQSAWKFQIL
Method in brief: as §1

ETV1 = ETV1 (Homo sapiens, UniProt P50549 1-477); details: protein: recombinant; tags: N-terminal GST; dsDNA, one strand shown
Chain of ETV1 (P50549 whole entry): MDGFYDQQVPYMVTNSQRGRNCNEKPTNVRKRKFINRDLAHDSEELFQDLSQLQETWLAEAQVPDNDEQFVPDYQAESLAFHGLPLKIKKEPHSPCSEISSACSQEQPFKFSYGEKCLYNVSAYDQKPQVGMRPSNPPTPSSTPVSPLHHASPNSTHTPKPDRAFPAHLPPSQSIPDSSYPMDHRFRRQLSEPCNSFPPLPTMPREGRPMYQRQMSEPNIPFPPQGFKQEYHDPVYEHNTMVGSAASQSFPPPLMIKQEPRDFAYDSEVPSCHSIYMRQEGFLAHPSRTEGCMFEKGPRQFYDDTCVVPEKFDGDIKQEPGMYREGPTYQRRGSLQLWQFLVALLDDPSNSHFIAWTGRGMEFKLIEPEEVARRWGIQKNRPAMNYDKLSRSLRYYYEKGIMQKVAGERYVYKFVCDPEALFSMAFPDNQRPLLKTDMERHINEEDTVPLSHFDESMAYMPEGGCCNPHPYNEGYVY
Method in brief: as §1

ERF = target: T6, ERF (Homo sapiens, UniProt P50548 1-548); details: protein: recombinant; tags: N-terminal GST; dsDNA, one strand shown
T6 sequence: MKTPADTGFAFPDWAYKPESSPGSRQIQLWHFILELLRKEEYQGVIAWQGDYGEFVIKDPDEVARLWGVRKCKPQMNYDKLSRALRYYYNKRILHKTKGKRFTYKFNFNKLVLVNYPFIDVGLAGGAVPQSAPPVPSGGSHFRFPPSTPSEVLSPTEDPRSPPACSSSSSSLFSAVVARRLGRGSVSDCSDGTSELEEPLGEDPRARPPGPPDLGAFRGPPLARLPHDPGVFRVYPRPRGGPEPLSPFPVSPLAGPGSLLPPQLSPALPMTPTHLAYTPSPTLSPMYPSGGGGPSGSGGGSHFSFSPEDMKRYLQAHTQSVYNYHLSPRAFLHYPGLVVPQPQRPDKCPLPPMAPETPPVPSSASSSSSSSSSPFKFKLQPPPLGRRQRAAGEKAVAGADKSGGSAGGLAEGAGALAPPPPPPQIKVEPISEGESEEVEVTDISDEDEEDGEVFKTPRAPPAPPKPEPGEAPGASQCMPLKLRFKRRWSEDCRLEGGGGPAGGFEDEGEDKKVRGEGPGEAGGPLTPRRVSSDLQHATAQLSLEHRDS
Method in brief: as §1

ETV3L = target: T7, ETV3L (Homo sapiens, UniProt Q6ZN32 1-361); details: protein: recombinant; tags: N-terminal GST; dsDNA, one strand shown
T7 sequence: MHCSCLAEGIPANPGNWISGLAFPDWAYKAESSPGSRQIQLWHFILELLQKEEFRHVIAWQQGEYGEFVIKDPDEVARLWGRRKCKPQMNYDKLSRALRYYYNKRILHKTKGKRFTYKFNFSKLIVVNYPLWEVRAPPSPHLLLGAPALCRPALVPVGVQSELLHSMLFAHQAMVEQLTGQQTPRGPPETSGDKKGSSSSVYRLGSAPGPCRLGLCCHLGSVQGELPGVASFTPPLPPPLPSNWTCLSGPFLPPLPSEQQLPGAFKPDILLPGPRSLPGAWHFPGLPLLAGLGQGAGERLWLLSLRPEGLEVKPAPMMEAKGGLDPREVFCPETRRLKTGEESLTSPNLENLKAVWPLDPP
Method in brief: as §1

ETS2 = target: T8, ETS2 (Homo sapiens, UniProt P15036 1-469); details: protein: recombinant; tags: N-terminal GST; dsDNA, one strand shown
T8 sequence: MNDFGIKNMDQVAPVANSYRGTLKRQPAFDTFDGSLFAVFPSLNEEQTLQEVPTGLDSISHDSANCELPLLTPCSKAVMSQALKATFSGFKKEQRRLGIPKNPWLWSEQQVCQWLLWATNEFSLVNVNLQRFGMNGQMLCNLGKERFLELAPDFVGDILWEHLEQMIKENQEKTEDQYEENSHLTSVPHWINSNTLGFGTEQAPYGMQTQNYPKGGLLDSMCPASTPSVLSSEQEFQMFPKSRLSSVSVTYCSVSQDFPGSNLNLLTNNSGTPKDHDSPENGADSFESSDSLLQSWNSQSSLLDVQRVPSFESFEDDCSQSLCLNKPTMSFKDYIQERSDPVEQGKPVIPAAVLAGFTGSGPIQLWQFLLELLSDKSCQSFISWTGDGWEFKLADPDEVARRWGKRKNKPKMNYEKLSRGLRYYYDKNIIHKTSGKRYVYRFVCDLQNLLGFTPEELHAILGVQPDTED
Method in brief: as §1

SPDEF = target: T9, SPDEF (Homo sapiens, UniProt O95238 1-335); details: protein: recombinant; tags: N-terminal GST; dsDNA, one strand shown
T9 sequence: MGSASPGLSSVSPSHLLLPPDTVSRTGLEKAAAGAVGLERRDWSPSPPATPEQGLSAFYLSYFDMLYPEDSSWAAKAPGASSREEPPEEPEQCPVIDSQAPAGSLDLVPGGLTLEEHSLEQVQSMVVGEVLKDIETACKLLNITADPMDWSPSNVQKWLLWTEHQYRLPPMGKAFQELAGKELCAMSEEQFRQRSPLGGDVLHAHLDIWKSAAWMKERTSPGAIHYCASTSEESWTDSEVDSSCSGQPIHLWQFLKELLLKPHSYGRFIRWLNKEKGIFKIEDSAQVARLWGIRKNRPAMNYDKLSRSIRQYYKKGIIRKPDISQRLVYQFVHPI
Method in brief: as §1

ETV7 = target: T10, ETV7 (Homo sapiens, UniProt Q9Y603 1-341); details: protein: recombinant; tags: N-terminal GST; dsDNA, one strand shown
T10 sequence: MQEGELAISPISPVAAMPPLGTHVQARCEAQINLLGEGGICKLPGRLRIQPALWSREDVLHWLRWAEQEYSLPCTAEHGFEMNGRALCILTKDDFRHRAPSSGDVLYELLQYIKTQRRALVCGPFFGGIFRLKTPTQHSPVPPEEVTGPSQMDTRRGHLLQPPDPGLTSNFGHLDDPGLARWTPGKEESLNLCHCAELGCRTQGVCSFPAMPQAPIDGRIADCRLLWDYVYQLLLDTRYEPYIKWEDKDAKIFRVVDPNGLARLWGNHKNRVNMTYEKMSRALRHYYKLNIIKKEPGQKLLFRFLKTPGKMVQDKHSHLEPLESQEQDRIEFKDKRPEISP
Method in brief: as §1

ELF5 = target: T11, ELF5 (Homo sapiens, UniProt Q9UKW6-2 1-255); details: protein: recombinant; tags: N-terminal GST; dsDNA, one strand shown
T11 sequence: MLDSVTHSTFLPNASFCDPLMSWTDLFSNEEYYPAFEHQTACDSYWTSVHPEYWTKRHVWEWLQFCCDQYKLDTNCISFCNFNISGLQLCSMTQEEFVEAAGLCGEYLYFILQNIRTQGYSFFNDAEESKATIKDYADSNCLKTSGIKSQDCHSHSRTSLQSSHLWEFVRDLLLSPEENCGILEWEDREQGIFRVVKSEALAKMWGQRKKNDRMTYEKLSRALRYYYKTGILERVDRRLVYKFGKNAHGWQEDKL
Method in brief: as §1

ETV3 = target: T12, ETV3 (Homo sapiens, UniProt P41162-2 1-143); details: protein: recombinant; tags: N-terminal GST; dsDNA, one strand shown
T12 sequence: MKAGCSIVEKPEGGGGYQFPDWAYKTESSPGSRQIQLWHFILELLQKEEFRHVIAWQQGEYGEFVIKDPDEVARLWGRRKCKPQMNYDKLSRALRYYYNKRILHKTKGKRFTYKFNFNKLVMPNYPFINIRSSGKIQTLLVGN
Method in brief: as §1

ETV6 = ETV6 (Homo sapiens, UniProt P41212 1-452); details: protein: recombinant; tags: N-terminal GST; dsDNA, one strand shown
Chain of ETV6 (P41212 whole entry): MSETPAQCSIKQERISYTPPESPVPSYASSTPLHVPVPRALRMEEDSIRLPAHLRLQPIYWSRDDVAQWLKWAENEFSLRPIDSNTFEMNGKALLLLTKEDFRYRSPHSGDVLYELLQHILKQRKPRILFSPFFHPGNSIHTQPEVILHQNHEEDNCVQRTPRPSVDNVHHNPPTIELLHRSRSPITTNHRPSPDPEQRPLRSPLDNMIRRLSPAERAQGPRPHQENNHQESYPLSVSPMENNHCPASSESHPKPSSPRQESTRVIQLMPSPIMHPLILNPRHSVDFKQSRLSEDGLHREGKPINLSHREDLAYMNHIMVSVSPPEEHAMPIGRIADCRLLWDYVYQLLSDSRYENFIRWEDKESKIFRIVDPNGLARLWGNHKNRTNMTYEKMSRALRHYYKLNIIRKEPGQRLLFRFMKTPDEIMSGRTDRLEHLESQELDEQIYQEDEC
Method in brief: as §1

CATATT
binding signal (FEV): 1.22 fold enrichment (6-mer frequency, TF over GST control)
binding signal (ETV5): 1.26 fold enrichment (6-mer frequency, TF over GST control)
binding signal (HSF1): 1.31 fold enrichment (6-mer frequency, TF over GST control)
binding signal (SPIC): 1.12 fold enrichment (6-mer frequency, TF over GST control)
binding signal (ELF4): 1.32 fold enrichment (6-mer frequency, TF over GST control)
binding signal (ELK4): 1.29 fold enrichment (6-mer frequency, TF over GST control)
binding signal (ETV2): 1.43 fold enrichment (6-mer frequency, TF over GST control)
binding signal (ELF3): 1.35 fold enrichment (6-mer frequency, TF over GST control)
binding signal (CRX): 1.33 fold enrichment (6-mer frequency, TF over GST control)
binding signal (ETV1): 1.25 fold enrichment (6-mer frequency, TF over GST control)
binding signal (ERF): 1.32 fold enrichment (6-mer frequency, TF over GST control)
binding signal (ETV3L): 1.29 fold enrichment (6-mer frequency, TF over GST control)
binding signal (ETS2): 1.22 fold enrichment (6-mer frequency, TF over GST control)
binding signal (SPDEF): 1.24 fold enrichment (6-mer frequency, TF over GST control)
binding signal (ETV7): 1.19 fold enrichment (6-mer frequency, TF over GST control)
binding signal (ELF5): 1.23 fold enrichment (6-mer frequency, TF over GST control)
binding signal (ETV3): 1.24 fold enrichment (6-mer frequency, TF over GST control)
binding signal (ETV6): 1.25 fold enrichment (6-mer frequency, TF over GST control)

Reference: PMC7862700, “An all-to-all approach to the identification of sequence-specific readers for epigenetic DNA modifications on cytosine”
